Measured values from the supplement of paper PMC11417369.
± gives the standard deviation of the averaged measurements. Whole data set: some 25,000 sequences, median “ln(normalized median fluorescence intensity)” near 8.9, cut for the highest 2% near 10. Many of the other results were omitted from the sample, so the highest values are more common in it than they were.

Each sequence was assayed on PfAP2-LT AP2 domain (GST-tagged) (assay: gcPBM binding intensity (ln(normalized median fluorescence intensity)); higher = stronger DNA binding).
Outline: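 After 1 h on an Agilent 4 × 180k array of primer-extended double-stranded 36-bp intergenic genomic probes and negative controls, bound GST-tagged P. falciparum DNA-binding domains were detected with Alexa488 anti-GST antibody and scanned at 488 nm. The domains had been expressed in E. coli, and binding took place in 1× PBS with 1% milk, 0.2 mg/ml BSA, 0.5% salmon testes DNA and 0.03% Triton X-100. Binding intensity is the highest Masliner-normalised natural-log median intensity across replicate spots of either probe orientation.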
In the case of “GGACTATACAGTTATACACACACATATATATATAAT [CACACA_site7991]”, the “gcPBM binding intensity (ln)” value is reported as 9.6 ± 0.4.
With “GGGAGGATATTACACAGTACCCAGGAAATCTACGGA [XGTACX_site4874]” the “gcPBM binding intensity (ln)” value was 8.81 ± 0.5.
With “TACATATAAAAGTACACACACACACCCATATATATA [CACACA_site941]” the “gcPBM binding intensity (ln)” value was 10.1 ± 0.3.
In the case of “TAAAAAAAAACATGTGCACACGTTTTATCTACATAA [CACACA_site2336]”, the “gcPBM binding intensity (ln)” value is reported as 10.1 ± 0.32.
With “AATATAAGCAAATACACACACACATATAAATATGTA [CACACA_site7741]” the “gcPBM binding intensity (ln)” value was 9.85 ± 0.35.
“TATACATACAGACCCACACACAAAAAAAAAAAAAAA [CACACA_site6536]” was tested, and the “gcPBM binding intensity (ln)” value was 9.35 ± 0.5.
With “TATATATATATATATACACACACACCCACCAAAGCG [CACACA_site7904]” the “gcPBM binding intensity (ln)” value was 10.02 ± 0.021.
In the case of “TTAATAACAAAATAAACACACATATATAAATCCACA [CACACA_site1590]”, the “gcPBM binding intensity (ln)” value is reported as 9.09 ± 0.38.
“CACGCGCCCGGACACACACACACACCCATATATATA [CACACA_site5251]” was tested, and the “gcPBM binding intensity (ln)” value was 10.2 ± 0.57.
“AAAAAAAAAAAACACACACACACACCGAAATATATA [CACACA_site4261]” was tested, and the “gcPBM binding intensity (ln)” value was 9.99 ± 0.33.
For “TAAACACCCATACATACACACATACATACACCCATA [CACACA_site5125]”, the “gcPBM binding intensity (ln)” value was 9.63 ± 0.18.
“ATAATATGAAAACACACACACACACCCAAAAAAAAA [CACACA_site2011]” was tested, and the “gcPBM binding intensity (ln)” value was 10.1 ± 0.15.
“CGAAATCATATGTACACACACATATATATATATATA [CACACA_site2151]” was tested, and the “gcPBM binding intensity (ln)” value was 10.1 ± 0.18.
For “TAGAAACCATAAAAATGTACTTAAAAATAGACAATT [XGTACX_site5007]”, the “gcPBM binding intensity (ln)” value was 8.78 ± 0.5.
“GATCTACATGAAAGGACACACAAATATATATATATA [CACACA_site84]” was tested, and the “gcPBM binding intensity (ln)” value was 9.62 ± 0.35.
“ATTATGTGCCAATACACACACACATATATATATATA [CACACA_site468]” was tested, and the “gcPBM binding intensity (ln)” value was 10.38 ± 0.078.
“ATATTATATTATATAACACACATTTTTCATAACACT [CACACA_site407]” was tested, and the “gcPBM binding intensity (ln)” value was 8.95 ± 0.34.
With “ATTATATTAATATATATATATATATATATAATAATA [CACACA_negctrl_site437]” the “gcPBM binding intensity (ln)” value was 8.69 ± 0.3.
With “TACAGATACGGACACACACACACACCCAGACAAAAA [CACACA_site4432]” the “gcPBM binding intensity (ln)” value was 10.2 ± 0.46.
“AAGAAAAGCATAGATGCACACATATATATATATATA [CACACA_site8675]” was tested, and the “gcPBM binding intensity (ln)” value was 10.2 ± 0.32.
In the case of TTTTCTTCATAAATGCTGCACTGGTTTAAGCATGAT, the “gcPBM binding intensity (ln)” value is reported as 8.6 ± 0.46.
With “AAAATACATAGACACACACACACACGGATATAAATA [CACACA_site7643]” the “gcPBM binding intensity (ln)” value was 10.2 ± 0.2.
With “TATCTGTATTTGTATACACACAAATGTATTTATTTA [CACACA_site4830]” the “gcPBM binding intensity (ln)” value was 8.94 ± 0.44.
With “AAATGGGCTTATTTATGTACTTAAATATATCTACCC [XGTACX_site3823]” the “gcPBM binding intensity (ln)” value was 8.85 ± 0.61.
With “ATACACACATATATGTGTACATATACATATATATAT [XGTACX_site6744]” the “gcPBM binding intensity (ln)” value was 9.88 ± 0.32.
For “AAAAAAAAAAAACACACACACACACTAATATATAAA [CACACA_site8302]”, the “gcPBM binding intensity (ln)” value was 10.3 ± 0.35.
For “TTAAAAAAAAAACACACACACATACCCATATATATA [CACACA_site5768]”, the “gcPBM binding intensity (ln)” value was 9.825 ± 0.021.
In the case of “TATATTTGGAAAACATGTACATATAACAATATGTAA [XGTACX_site324]”, the “gcPBM binding intensity (ln)” value is reported as 8.71 ± 0.34.
For “CATTTTGTAAGATATGCACACATGGATCATATTTTA [CACACA_site423]”, the “gcPBM binding intensity (ln)” value was 8.95 ± 0.34.
With “ATTAATAAATAAATGACACACACACCCACAAAAAAA [CACACA_site8839]” the “gcPBM binding intensity (ln)” value was 9.9 ± 0.12.
For “TTAAAAAAATATAATACACACCAAAAATATGCACAT [CACACA_site5209]”, the “gcPBM binding intensity (ln)” value was 9.03 ± 0.38.
For “TGAACACATACATACACACACACAAAAAAAAAAAAA [CACACA_site392]”, the “gcPBM binding intensity (ln)” value was 9.76 ± 0.4.
In the case of “AAAAAACACGGACACACACACATATACATACATACA [CACACA_site5470]”, the “gcPBM binding intensity (ln)” value is reported as 9.98 ± 0.41.
In the case of “TGTAATAAAATAATTAGTACACATATATGTATATTT [XGTACX_site5896]”, the “gcPBM binding intensity (ln)” value is reported as 8.72 ± 0.33.
In the case of “CACATACAGACATACACACATACACATATACGCATA [CACACA_site1745]”, the “gcPBM binding intensity (ln)” value is reported as 9.61 ± 0.36.
With “AAGGATCACAGACAAACACACATATATATATATATA [CACACA_site4469]” the “gcPBM binding intensity (ln)” value was 10.1 ± 0.16.
With “AAAAAAAAAAAAAAAAAAAAATATATATATATATAT [GTGCAC_negctrl_site426]” the “gcPBM binding intensity (ln)” value was 9.67 ± 0.085.
“AACATACACATATACACACACACATATATACATATA [CACACA_site1093]” was tested, and the “gcPBM binding intensity (ln)” value was 9.89 ± 0.23.
For “ACACATATAATAGTTACATGCAAAAATACTTTTATT [TGCATGCA_site785]”, the “gcPBM binding intensity (ln)” value was 9.03 ± 0.47.
With “ATTATGGATACATAAACACACATATATATAAAAAAA [CACACA_site4303]” the “gcPBM binding intensity (ln)” value was 9.04 ± 0.43.
“AAATTATAATATAATACACACATAAAAAAAAAAAAA [CACACA_site7]” was tested, and the “gcPBM binding intensity (ln)” value was 8.93 ± 0.47.
In the case of “TATTTATTAATATGTACACACATCAACCATATTAAC [CACACA_site7001]”, the “gcPBM binding intensity (ln)” value is reported as 9.04 ± 0.29.
“TATATGTAAATGGACACACACATATATATATATATA [CACACA_site3659]” was tested, and the “gcPBM binding intensity (ln)” value was 10 ± 0.13.
With “AAAAAATATATATTAACACACACACTAATAAAAAAA [CACACA_site8366]” the “gcPBM binding intensity (ln)” value was 9.56 ± 0.17.
With “AAATTTATAAAGAACACACACATATATATATATATA [CACACA_site48]” the “gcPBM binding intensity (ln)” value was 10 ± 0.21.
In the case of “TAATTATATAAATACACACACATACACCCAAATAAA [CACACA_site5819]”, the “gcPBM binding intensity (ln)” value is reported as 9.8 ± 0.2.
In the case of “ACTATATTTCTATAATGTACAAAAATAAATCATATG [XGTACX_site3337]”, the “gcPBM binding intensity (ln)” value is reported as 8.64 ± 0.39.
With “AAGCTTTCATAAAGATGTACTTTTTAAAAATAATCT [XGTACX_site5725]” the “gcPBM binding intensity (ln)” value was 8.28 ± 0.3.
For “TACAATAAGGATAAGTGTACATATGTGCATACATAT [XGTACX_site7188]”, the “gcPBM binding intensity (ln)” value was 8.96 ± 0.35.
For “CACGCACGCAGACACACACACACACGCACATATATA [CACACA_site6303]”, the “gcPBM binding intensity (ln)” value was 10.2 ± 0.38.
“AATTAAATTACTTATACACACATAAAATGGGTGTAT [CACACA_site4703]” was tested, and the “gcPBM binding intensity (ln)” value was 8.97 ± 0.37.
“AAAAATAACATATAAACACACATATATATATATATA [CACACA_site3802]” was tested, and the “gcPBM binding intensity (ln)” value was 9.825 ± 0.0071.
For “AAAAAAAAAAAACACACACACACATACACATACATA [CACACA_site2858]”, the “gcPBM binding intensity (ln)” value was 10.1 ± 0.22.
For “AACTTTTAGAAGAACACACACATATAGATTATGACC [CACACA_site6256]”, the “gcPBM binding intensity (ln)” value was 9.24 ± 0.33.
With “AAAACAAACAGACACACACACATATATATATATATA [CACACA_site3655]” the “gcPBM binding intensity (ln)” value was 10.4 ± 0.24.
With “TAAAATTATTAATGAGTGCATTATAAAATCTATATA [GTGCAC_site9493]” the “gcPBM binding intensity (ln)” value was 8.38 ± 0.46.
In the case of “AAAAAAAAAAAACATACACACAAATATATACATACA [CACACA_site4011]”, the “gcPBM binding intensity (ln)” value is reported as 9.15 ± 0.33.
In the case of “TATATATATATATATATATATATATATATATGTTGT [TGCATGCA_negctrl_site24]”, the “gcPBM binding intensity (ln)” value is reported as 10.24 ± 0.085.
With “AAAATGAACTCACGAGCACACACACCCATATATATA [CACACA_site8247]” the “gcPBM binding intensity (ln)” value was 9.72 ± 0.25.
“AAAGAAAAAAAAAACACACACACACGCATTCAATAT [CACACA_site6169]” was tested, and the “gcPBM binding intensity (ln)” value was 10.1 ± 0.13.
